Data taken from PubChem BioAssay.
Inconclusive results are not listed. Calls of active or inactive are those of the source.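 The calls were made as follows, unless noted: active = normalized viability below 100% at a tested concentration; inactive = the rest.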

What was measured:
[1] = growth inhibition of DIPG glioma cells, dose response, cell-based, SU-DIPG-XVII, MIPE5.0, CellTiter-Glo, qHTS (AID 1347060; cut-off not given, nearly all actives have AC50 up to about 26 µM;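 as to AC50: cells exposed to compound for 48 hours before viability readout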); conditions: SU-DIPG-XVII viability, CellTiter-Glo ATP luminescence
[2] = growth inhibition of DIPG glioma cells, dose response, cell-based, SU-DIPG-XIII, MIPE5.0, CellTiter-Glo, qHTS (AID 1347064; cut-off not given, nearly all actives have AC50 up to about 23 µM;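 as to AC50: cells exposed to compound for 48 hours before the viability read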); conditions: SU-DIPG-XIII viability, CellTiter-Glo ATP luminescence
[3] = viability loss in pontine glioma line – cell-based, SU-DIPG-XXV, MIPE5.0, CellTiter-Glo, qHTS, dose response (AID 1347065; cut-off not given, nearly all actives have AC50 up to about 26 µM;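 also: cells exposed to compound for 48 hours before ATP readout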); conditions: CellTiter-Glo ATP luminescence
[4] = JHH-DIPG-1 glioma cell viability, MIPE5.0 library, CellTiter-Glo luminescence, qHTS (AID 1347067; cut-off not given, nearly all actives have AC50 up to about 26 µM;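 also: cells exposed to compound for 48 hours before readout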); conditions: JHH-DIPG-1 glioma viability, CellTiter-Glo ATP luminescence
[5] = SU-DIPG-XXV glioma cell viability, MIPE5.0 library, qHTS (AID 1347068; cut-off not given, nearly all actives have IC50 up to about 30 µM;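 as to IC50: cells exposed to compound for 48 hours before viability readout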)
[6] = sensitizers of A549 cells to miR-34 induction, primary screen, imaging, A549 dox-inducible miR-34, nuclei and caspase counts (AID 1347080;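 active = compounds whose cell count with miR-34 switched on is under 0.7 times the count with it off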); conditions: A549 miR-34 inducible, Hoechst nuclei count, 48 h
[7] = survival rescue of mitochondrial mutant cells in low glucose, primary screen, MELAS cybrids, Rieske KO mouse fibroblasts, CellTiter-Glo (AID 1508586;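 active = mean z-score across replicates of 1.96 or higher in either the MELAS or the Rieske mutant cell line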;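 also: z relative to plate mean and SD of compound and empty wells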)
[8] = ovarian cancer cell viability with rucaparib, profiling panel, oncology-focused library, rucaparib conditional (AID 1508598); conditions: patient-derived ovarian cancer cells, CellTiter-Glo viability, 144 h, stronger effect = lower value
[9] = stronger effect = lower value, cell number ratio, induced over uninduced
[10] = measured here: relative caspase fold change +Dox/-Dox
[11] = measured here: total cells with miR-34 induction, stronger effect = lower value
[12] = measured here: total cells without miR-34 induction
[13] = MELAS cybrid survival, CellTiter-Glo 48 h, stronger effect = higher value
[14] = Rieske KO mouse fibroblast survival, CellTiter-Glo 72 h

CC(C)N(CCCNC(=O)Nc1ccc(C(C)(C)C)cc1)C[C@H]1O[C@@H](n2ccc3c(N)ncnc32)[C@H](O)[C@@H]1O
inactive: outcome [1] | outcome [2] | outcome [3] | outcome [4] | outcome [5]

COc1cccc(-c2cc(F)ccc2C2Cc3nc(N)nc(C)c3C(=O)N2)n1 (stereo unspecified)
2200: cell count [6, 11]
-1.33: z-score [7, 14]
0.335: fold change [6, 10]
active: AC50 [1] 29.5 nM | AC50 [2] 41.7 nM | AC50 [3] 29.5 nM | AC50 [4] 37.2 nM | IC50 [5] 74.2 nM | z-score [7, 13] 2.51
inactive: fold change [6, 9] 0.968
2270: cell count [6, 12]

COc1cc(N2CCC(N(C)C)CC2)ccc1Nc1ncc(Cl)c(Nc2ccccc2P(C)(C)=O)n1
1580: cell count [6, 12]
0.883: fold change [6, 10]
-0.471: z-score [7, 14]
1590: cell count [6, 11]
active: AC50 [1] 1050 nM | AC50 [2] 934 nM | AC50 [3] 417 nM | AC50 [4] 1660 nM | IC50 [5] 1860 nM | z-score [7, 13] 3.7
inactive: fold change [6, 9] 1.01

c1ccc(Cn2c(-c3ccc(OCC(C4CCNCC4)n4c(-c5ccccc5)nc5ccccc54)cc3)nc3ccccc32)cc1 (stereo unspecified)
5040: cell count [6, 12]
active: AC50 [1] 18600 nM | AC50 [2] 20900 nM | AC50 [3] 13200 nM | AC50 [4] 16600 nM | IC50 [5] 23500 nM
-1.33: z-score [7, 14]
0.359: fold change [6, 10]
5600: cell count [6, 11]
inactive: fold change [6, 9] 1.11 | z-score [7, 13] -0.583

C=CC(=O)Nc1cccc(Nc2nc(Nc3ccc(NC4CN(CCF)C4)cc3OC)ncc2C(F)(F)F)c1
inactive: fold change [6, 9] 0.964 | z-score [7, 13] 0.32 | viability ([8]; at 0.000305 µM, OCI-C5x cells, with rucaparib 10 µM, 100% = cells with rucaparib alone) 115% | viability ([8]; at 0.000305 µM, OCI-C5x cells, without rucaparib) 107% | viability ([8]; at 0.00122 µM, OCI-C5x cells, with rucaparib 10 µM, 100% = cells with rucaparib alone) 122% | viability ([8]; at 0.00122 µM, OCI-C5x cells, without rucaparib) 120% | viability ([8]; at 0.00488 µM, OCI-C5x cells, with rucaparib 10 µM, 100% = cells with rucaparib alone) 123% | viability ([8]; at 0.00488 µM, OCI-C5x cells, without rucaparib) 114% | viability ([8]; at 0.0195 µM, OCI-C5x cells, with rucaparib 10 µM, 100% = cells with rucaparib alone) 118% | viability ([8]; at 0.0195 µM, OCI-C5x cells, without rucaparib) 108% | viability ([8]; at 0.0195 µM, OCI-P5x cells, without rucaparib) 103% | viability ([8]; at 0.0781 µM, OCI-C5x cells, with rucaparib 10 µM, 100% = cells with rucaparib alone) 102% | viability ([8]; at 0.0781 µM, OCI-C5x cells, without rucaparib) 115% | viability ([8]; at 0.0781 µM, OCI-P5x cells, with rucaparib 20 µM, 100% = cells with rucaparib alone) 103% | viability ([8]; at 0.313 µM, OCI-C5x cells, with rucaparib 10 µM, 100% = cells with rucaparib alone) 132% | viability ([8]; at 0.313 µM, OCI-C5x cells, without rucaparib) 127% | viability ([8]; at 0.313 µM, OCI-P5x cells, with rucaparib 20 µM, 100% = cells with rucaparib alone) 106% | viability ([8]; at 0.313 µM, OCI-P5x cells, without rucaparib) 104% | viability ([8]; at 1.25 µM, OCI-C5x cells, with rucaparib 10 µM, 100% = cells with rucaparib alone) 119% | viability ([8]; at 1.25 µM, OCI-C5x cells, without rucaparib) 126%
0.345: fold change [6, 10]
1.6: z-score [7, 14]
2000: cell count [6, 12]
1930: cell count [6, 11]
active: AC50 [1] 1480 nM | AC50 [2] 2350 nM | AC50 [3] 1320 nM | AC50 [4] 2630 nM | IC50 [5] 833 nM | viability ([8]; at 0.000305 µM, OCI-P5x cells, with rucaparib 20 µM, 100% = cells with rucaparib alone) 98.4% | viability ([8]; at 0.000305 µM, OCI-P5x cells, without rucaparib) 92.9% | viability ([8]; at 0.00122 µM, OCI-P5x cells, with rucaparib 20 µM, 100% = cells with rucaparib alone) 99.4% | viability ([8]; at 0.00122 µM, OCI-P5x cells, without rucaparib) 89.9% | viability ([8]; at 0.00488 µM, OCI-P5x cells, with rucaparib 20 µM, 100% = cells with rucaparib alone) 96.9% | viability ([8]; at 0.00488 µM, OCI-P5x cells, without rucaparib) 94.8% | viability ([8]; at 0.0195 µM, OCI-P5x cells, with rucaparib 20 µM, 100% = cells with rucaparib alone) 98.4% | viability ([8]; at 0.0781 µM, OCI-P5x cells, without rucaparib) 98.1% | viability ([8]; at 1.25 µM, OCI-P5x cells, with rucaparib 20 µM, 100% = cells with rucaparib alone) 83.8% | viability ([8]; at 1.25 µM, OCI-P5x cells, without rucaparib) 83.2% | viability ([8]; at 5 µM, OCI-C5x cells, with rucaparib 10 µM, 100% = cells with rucaparib alone) 19.5% | viability ([8]; at 5 µM, OCI-C5x cells, without rucaparib) 94.4% | viability ([8]; at 5 µM, OCI-P5x cells, with rucaparib 20 µM, 100% = cells with rucaparib alone) 13.3% | viability ([8]; at 5 µM, OCI-P5x cells, without rucaparib) 20%
